Inconclusive results are not listed. The source made the active and inactive calls. The call rests on the fitted dose curve; in most records, active means well fitted curve in the direction sought with a large enough effect; inconclusive means small, poorly fitted or top-dose-only effect, or another doubt; inactive means no such curve, though single readings can be large; an effect the other way counts as inactive or inconclusive.

Results on seven molecules are retold here after PubChem BioAssay (NCATS).

Test [1] is described as follows: SW1088 Cancer Cell Toxicity qHTS against the NCATS CANVASS Library (AID 1347350). Further: nearly all actives have a fitted effect of over 75% in size. Further: potency means the concentration at half of the fitted maximal effect. The method in brief:
(§1)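 Step one: seed 1000 cells per well. Step two: incubate 4 h. Step three: add test compounds in 11 concentrations. Step four: culture 72 h, then add CellTiter-Glo and record luminescence after 15min.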
Background: Quantitative high-throughput screening tests each substance at several concentrations.

Test [2] is described as follows: HEK-293 Cancer Cell Toxicity qHTS against the NCATS CANVASS Library (AID 1347355). Further: potency means the concentration at half of the fitted maximal effect; nearly all actives have a fitted effect of over 65% in size. The method in brief: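 Cells at 1000/well were given compound 4 h after plating in an 11-point series. Viability was read by CellTiter-Glo luminescence after 72 h at 37 degrees C.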
For test [3], the target named is Luciferin 4-monooxygenase (Photinus pyralis) (UniProt P08659). The test can be described thus: Firefly luciferase counterscreen qHTS: Assay Interference Panel against the NCATS CANVASS Library (AID 1347363). Further: series mostly up to about 57 µM. Put shortly: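 Purified P. pyralis luciferase was added to compounds (11-point series) preincubated 15 min at room temperature with substrate containing 0.013 mM D-luciferin and 0.013 mM ATP; luminescence was read after 5 min.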
Background: Counterscreens check selectivity or assay interference.

The nature of test [4]: qHTS for ATAD5 Agonist screened against the NCATS CANVASS Library (AID 1347367).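 Further: luciferase reporter driven by ATAD5 which rises upon DNA damage.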 Put shortly:
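HEK293T cells stably carrying an ATAD5-controlled luciferase reporter (2000 cells/well) attached for 5 hr, then received compounds in an 11-point series for 16hr at 37C. Luminescence was read after a 30 min room-temperature reagent step.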

The nature of test [5]: MCF7 Cancer Cell Toxicity qHTS against the NCATS CANVASS Library (AID 1347369). Put shortly: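 MCF7, 500 cells/well; cpds 11-pt qHTS; 72 hr, 37C/5% CO2; CellTiterGlo ATP luminescence.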
Test [6] can be described thus: qHTS for ATAD5 Antagonist screened against the NCATS CANVASS Library (AID 1347370). Further: nearly all actives have a fitted effect of over 65% in size. Further: potency means the concentration at half of the fitted maximal effect. The method in brief: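 HEK293T cells with stably integrated ATAD5-luciferase reporter, 2000/well, 5 h attachment; compounds plus 10 µM 5-fluorouridine, 16 h at 37 °C. Luciferase luminescence read, with CellTiter-Fluor viability read first.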
A short description of test [7]: J3T Cancer Cell Toxicity qHTS against the NCATS CANVASS Library (AID 1347371).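 Further: J3T is a canine glioma cancer cell line seeded at 500 cells per well; series mostly up to about 46 µM.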 The method in brief: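 J3T dog glioma cells, 500 per well, treated 72 h at 37C with compounds (11-point qHTS); viability from ATP content by CellTiterGlo luminescence; bortezomib titration as control.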
Test [8] in a line: Inflammasome Signaling qHTS Counterscreen: IL-1-beta AlphaLISA counterscreen against the NCATS CANVASS Library (AID 1347381).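 Further: cell-free check with purified IL-1β in medium and no THP-1 cells; series mostly up to about 57 µM.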 The method in brief: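 Cell-free interference check: compounds added to medium spiked with 4 pg purified IL-1β. Anti-IL-1β acceptor beads (6 ug/mL) with 0.6 nM biotinylated antibody added for 1 h at RT, then streptavidin donor beads (24 ug/mL) for 30 min in the dark. AlphaLISA read at 680/615 nm.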

Test [9] can be described thus: qHTS for activators of Nrf2/ARE signaling pathway screened against the NCATS CANVASS Library (AID 1347391). Further: nearly all actives have a fitted effect of over 60% in size. Further: potency means the concentration at half of the fitted maximal effect. The method in brief: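 ARE-bla HepG2 beta-lactamase reporter cells exposed to compounds for 16 h at 37C; CCF4 substrate 2 h, fluorescence at ex 405 nm, em 460/530 nm. Viability by CellTiter-Glo luminescence.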
A short description of test [10]: OV-KATE Cancer Cell Toxicity qHTS against the NCATS CANVASS Library (AID 1347345). The method in brief:
as §1

Test [11] can be described thus: HPAF-II 12hr Apoptosis Induction qHTS against the NCATS CANVASS Library (AID 1347358). Put shortly: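 HPAF-II cells, 500/well in DMEM + 10% FBS, exposed 12 hours at 37 degrees C to compound (11-point). Caspase-Glo 3/7 added for 15 min at room temperature; luminescence reflects caspase-3/7 activity.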
The nature of test [12]: KB-8-5-11 Cancer Cell Toxicity qHTS against the NCATS CANVASS Library (AID 1347364). Further: nearly all actives have a fitted effect of over 75% in size. Further: potency means the concentration at half of the fitted maximal effect. The method in brief: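 KB-8-5-11 cells, 500/well in DMEM + 10% FBS, given compounds in an 11-point series. Incubated 72 h at 37 °C. Viability by CellTiter-Glo luminescence. Confirmation also run with 1 uM tariquidar.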
Test [13] can be described thus: G06 Cancer Cell Toxicity qHTS against the NCATS CANVASS Library (AID 1347368). Further: nearly all actives have a fitted effect of over 60% in size. Further: potency means the concentration at half of the fitted maximal effect. The method in brief: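 G06 dog glioma cells, 500 per well, exposed 72 hr at 37C, 5% CO2 to compounds in an 11-point series. Cytotoxicity read as ATP content by CellTiterGlo luminescence.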
The nature of test [14]: qHTS for Hypoxia signaling pathway (HIF-1) antagonists against the NCATS CANVASS Library (AID 1347374).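 Further: HRE-bla ME-180 cells stimulated with cobalt chloride to stabilize HIF-1alpha; series mostly up to about 38 µM; nearly all actives have a fitted effect of over 60% in size.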 The method in brief:
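HRE-bla ME-180 cells in medium with 0.5% dialyzed FBS received compounds (11-point series) plus CoCl2 (60 uM addition stock) for 17 hrs at 37C. Beta-lactamase activity read with CCF4 (405 nm ex, 460/530 nm em); CellTiter-Glo viability measured in same wells.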

Test [15] in a line: qHTS for H2AX Agonists against the NCATS CANVASS Library (AID 1347378). Put shortly:
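CHO-K1 cells were plated overnight at 37C, then exposed to compounds (concentration series, 0.76% DMSO final) for 3 hr at 37C. Lysates received Eu-cryptate anti-pH2AX (S139) and d2 anti-H2AX antibodies; after 24 hr at room temperature, TR-FRET 665/620 nm ratio was read.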

Test [16] is described as follows: Secretion counterscreen for inhibitors of the SERCaMP assay screened against the NCATS CANVASS Library (AID 1347390).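 Further: light from luciferase secreted into medium read as a measure of general secretion; series mostly up to about 77 µM.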 The method in brief: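 SH-SY5Y cells expressing constitutively secreted GLuc, 1000 cells/well, attached 4 h at 37C, then exposed to compounds (0.001 - 77 uM, 11-pnt series) for 20 h. Coelenterazine added; luminescence read to flag secretory-pathway interferers.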

Test [17] is described as follows: qHTS for inhibitors of ER calcium dysfunction: SERCaMP assay screened against the NCATS CANVASS Library (AID 1347393).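 Further: series mostly up to about 77 µM; lower secreted reporter signal means inhibitor of ER calcium depletion; nearly all actives have a fitted effect of over 40% in size.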 The method in brief:
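qHTS in SH-SY5Y reporter cells: 16 h compound pretreatment, 4 h thapsigargin, then secreted Gaussia luciferase measured by luminescence.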

Test [18] in a line: qHTS for inhibitors of Wild type Zika virus screened against the NCATS CANVASS Library (AID 1347396).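 Further: ATP luminescence of surviving cells so rescue from viral cell killing; series mostly up to about 46 µM.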 The method in brief: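 Luminescent CellTiter Glo read-out of virus-induced cytotoxicity, 72 h post-infection, in Vero 766 cells. Compounds were tested at 11 concentrations; uninfected, vehicle-treated wells defined 100% inhibition.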
Test [19] in a line: A2780 Cisplatin Sensitive Ovarian Cancer Cell Toxicity qHTS against the NCATS CANVASS Library (AID 1347353). Further: potency means the concentration at half of the fitted maximal effect; nearly all actives have a fitted effect of over 60% in size. The method in brief:
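A2780 cells, 750/well, settled 4 h at 37 °C, then treated with an 11-point compound series for 72 h. Viability was read as ATPLite luminescence after 10 min at room temperature, with bortezomib as control.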

A short description of test [20]: SDT Cancer Cell Toxicity qHTS against the NCATS CANVASS Library (AID 1347365). Put shortly: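 SDT dog glioma cells (500/well) exposed to an 11-point compound series for 72 hr at 37C, 5% CO2. Cytotoxicity read as ATP content by CellTiterGlo luminescence; bortezomib titration as control.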

Luciferin 4-monooxygenase (Photinus pyralis), sequence (P08659 whole entry, looked up): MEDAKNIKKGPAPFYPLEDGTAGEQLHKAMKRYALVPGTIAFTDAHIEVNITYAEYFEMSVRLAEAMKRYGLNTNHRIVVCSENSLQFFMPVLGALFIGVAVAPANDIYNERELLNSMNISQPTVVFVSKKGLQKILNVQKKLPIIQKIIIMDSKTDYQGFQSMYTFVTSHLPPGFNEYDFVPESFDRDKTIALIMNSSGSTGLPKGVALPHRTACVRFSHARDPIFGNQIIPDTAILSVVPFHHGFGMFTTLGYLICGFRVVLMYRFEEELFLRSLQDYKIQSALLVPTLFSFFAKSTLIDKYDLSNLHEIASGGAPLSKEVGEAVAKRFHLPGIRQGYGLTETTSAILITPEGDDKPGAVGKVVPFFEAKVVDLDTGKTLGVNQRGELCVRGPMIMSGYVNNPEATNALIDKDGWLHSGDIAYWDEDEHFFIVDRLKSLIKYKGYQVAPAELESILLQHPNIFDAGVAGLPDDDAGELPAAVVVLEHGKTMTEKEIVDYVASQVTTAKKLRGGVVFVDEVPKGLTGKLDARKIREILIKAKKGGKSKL

Regarding `CC[C@@H]1[C@H](C)[C@H](c2cc(OC)c(OC)cc2OC)[C@@H](C)[C@H](c2cc(OC)c(OC)cc2OC)[C@]12C=C(OC)C(=O)C=C2OC`, the Potency was 21.1 µM (active) in test [1], 26.4 µM (active) in test [2] and 23.4 µM (active) in [6]. Moreover, the Potency result in [3], in [4], in test [5], in [7] and in test [9] was “inactive” throughout. In addition, the outcome in [8] was inactive.

Regarding `COc1ccc([C@@H]2c3cc4c(cc3C(=O)[C@H](C)C2C)OCO4)cc1OC` (some centres not stated), the Potency entry in [10], in test [1], in test [11], in test [3], in test [4] and in test [13] was “inactive” throughout. Also, the Potency result in test [5], in test [7], in test [14], in [15], in test [16] and in test [17] was “inactive” throughout. In addition, the figures for the Potency in test [2], in test [12] and in [6] were 18.7 µM (active), 16.6 µM (active) and 16.6 µM (active), respectively. The molecule was called inactive in test [8] and in test [18].

On to `COc1cc(C2C3=C(Cc4cc5c(cc42)OCO5)C(=O)OC3)cc(OC)c1OC` (configuration not stated), for which the Potency result in [10], in test [1], in test [11], in test [3], in test [6] and in test [14] was “inactive” in each case. Moreover, the Potency entry in [15], in test [16] and in [17] was “inactive” in each case. Further, the Potency in test [19] was 0.0833 µM (active); in test [2] it was 0.059 µM (active); in [12] it was 0.105 µM (active); in test [20], 0.118 µM (active); in test [13], 0.0935 µM (active). Also, the outcome in test [8] and in test [18] was inactive.

Turning to `C=C1C[C@H]2O[C@@H]3[C@@H]4[C@H](CC[C@@](C)(O)[C@@H]42)[C@H](C)COC3(C)[C@@H](OC(=O)CCCCCCC)C[C@H]1O` (some centres not stated), the Potency in test [2] is 23.5 µM (active); in test [9], 20.9 µM (active). Moreover, the Potency entry in test [11], in [3], in test [4], in test [6], in test [7] and in test [15] was “inactive” each time. In addition, in [16], the Potency entry is “inactive”. For the same molecule, the outcome in test [8] and in test [18] was inactive.

Take `CC1=C[C@H]2[C@H]3C(=O)C(c4ccc(O)cc4)=C[C@@]3(c3ccc(O)cc3)[C@@H]1C(=O)[C@]2(C)O`: the Potency result in [10], in test [1], in test [11], in [3], in test [5] and in test [6] was “inactive” each time. Moreover, the Potency entry in test [14], in test [15] and in test [17] was “inactive” each time. The Potency was 0.418 µM (active) in [19]; 0.235 µM (active) in test [2]; 3.72 µM (active) in test [12]; 0.209 µM (active) in test [20]; 0.235 µM (active) in test [13]. Further, the molecule was called inactive in test [8].

For the molecule `O=C1CCC(=O)N(O)CCCCCNC(=O)CCC(=O)N(O)CCCCCNC(=O)CCC(=O)N(O)CCCCCN1`, the Potency result in test [1], in test [11], in [3], in test [12], in test [4] and in test [6] was “inactive” each time. Besides, the Potency entry in test [7], in test [14], in test [15], in test [16], in [9] and in [17] was “inactive” throughout. Also, the values for the Potency in [19], in test [20] and in test [13] were 26.4 µM (active), 4.18 µM (active) and 8.33 µM (active), respectively. In addition, the molecule was classed as inactive in [8] and in test [18].

Take `C=C[C@]1(C)CC[C@@H]([C@H](C)C(=O)/C=C/C(C)(C)O)O1`: the Potency result in test [10], in test [1], in [11], in [3], in test [12] and in test [5] was “inactive” each time. Further, the Potency result in [14], in test [15] and in test [16] was “inactive” each time. Also, the call in [8] and in test [18] was inactive. Also, the Potency in test [9] is 16.6 µM (active).
